A selection: hits, their analogues and other compounds. The true share with any hit is near 19%.
TGFb SMAD3 inh: inhibitors of TGF-b signaling | HepG2 CAGA-GFP TGF-b/SMAD3 reporter, GFP fluorescence, 18 h; TGF-beta stimulated, 500 pg/mL final | hit rate 1.2% among 410,000 | Potency, µM (highest dose often 46.1 µM), most hits filed as inhibitors; also: nearly all actives have a fitted effect of over 65% in size
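Inhibition of TGF-beta-driven CAGA-GFP reporter expression in HEPG2 cells is measured by cellular GFP fluorescence after 18 h stimulation with 500 pg/mL recombinant TGF-beta in 1% FBS medium at 37 degrees C.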
HepG2 viability: kills HepG2 cells in TGF-b inhibitor counter-screen. HepG2 CAGA-GFP viability, ATP luminescence, 18 h. Potency, µM (doses to about 46.1 µM), hits mostly cytotoxic. hit rate 0.76% among 410,000. AID 588856
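HepG2 CAGA-GFP cells (1000/well, DMEM with 1% FBS) received compound, then TGF-beta at 500 pg/mL final, and were incubated 18 hours at 37 degrees C. Viability was read by CellTiter-Glo luminescence. Media-only wells were set as complete cell-killing and DMSO as no toxicity.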
S-ASM inh: inhibitors of human secretory acid sphingomyelinase; Potency, µM (titrated, usually from 57.5 µM), actives largely listed as inhibitors; P17405; placental ASM, HMU-PC fluorogenic substrate, 60 min; AID 504937; hit rate 0.006% among 340,000
Target sequence (P17405 47-631 limits assumed): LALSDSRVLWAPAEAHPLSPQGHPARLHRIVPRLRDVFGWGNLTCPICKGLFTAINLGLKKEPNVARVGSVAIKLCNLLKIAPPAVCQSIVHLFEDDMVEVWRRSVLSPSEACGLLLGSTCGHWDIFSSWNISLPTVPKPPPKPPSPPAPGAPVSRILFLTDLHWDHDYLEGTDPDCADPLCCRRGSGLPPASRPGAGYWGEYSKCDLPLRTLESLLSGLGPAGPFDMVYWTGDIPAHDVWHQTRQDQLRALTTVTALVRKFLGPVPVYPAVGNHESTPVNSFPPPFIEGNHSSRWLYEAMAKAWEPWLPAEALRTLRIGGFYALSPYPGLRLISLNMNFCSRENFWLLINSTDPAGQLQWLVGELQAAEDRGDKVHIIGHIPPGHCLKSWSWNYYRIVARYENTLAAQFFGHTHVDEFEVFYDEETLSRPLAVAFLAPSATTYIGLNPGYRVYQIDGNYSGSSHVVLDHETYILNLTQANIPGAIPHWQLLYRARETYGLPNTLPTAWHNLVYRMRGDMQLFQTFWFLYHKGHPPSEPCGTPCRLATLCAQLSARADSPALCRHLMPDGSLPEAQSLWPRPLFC
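qHTS format. ASM enzyme prepared from human placenta hydrolyses the fluorogenic substrate HMU-PC0 (9 uM final) over 60 min at 37 °C after a 10 min compound preincubation.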
IL1B secr inh: blocks inflammasome-driven IL-1 beta release | THP-1 LPS/ATP IL-1B secretion, AlphaLISA, 16 h; active compounds read low | activity change, % at 57.5 µM | hit rate 4.7% among 360,000 | AID 743279; in the data active = activity change below about -50%; inconclusive = mostly about -30% to -49%
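Secreted IL-1B measured by AlphaLISA bead assay after 16 h compound exposure of THP-1 cells; compounds (final up to 57.5 uM) added 1 h before LPS (250 ng/mL) and ATP (1.25 mM) stimulation; lower signal means less secretion.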
DT40 TDP1 CPT: growth inhibition of DT40 Tdp1-/-;hTDP1 cells with camptothecin (screen for TDP1 inhibitors) | hit rate 12% among 420,000 | Potency, µM (series often up to 46.2 µM), usual class: inhibitors | chicken DT40 Tdp1-/-;hTDP1 cells + 20 nM CPT, ATP luminescence, 48 h; also: nearly all actives have a fitted effect of over 55% in size
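Chicken DT40 Tdp1-/- cells complemented with human TDP1, 400 cells/well, exposed to compounds plus 20 nM camptothecin for at least 48 h at 37 C; viability read as ATP content by CellTiter-Glo luminescence.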
DT40 TDP1 no CPT: qHTS for Inhibitors of human tyrosyl-DNA phosphodiesterase 1 (TDP1): qHTS in cells in absence of CPT; DT40 Tdp1-/- hTDP1 cells, no CPT, ATP luminescence, 48 h; Potency, µM (series often up to 46.2 µM), usual class: inhibitors; hit rate 15% among 420,000; also: nearly all actives have a fitted effect of over 55% in size
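Compound effects on proliferation are scored in DT40 Tdp1-/-;hTDP1 cells in the absence of CPT. ATP levels (CellTiter-Glo luminescence) are recorded after a ≥48 hr, 37 °C incubation.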
Numbers stand for hits; – = inactive; ? = inconclusive; · = no result shown; ! = not active in a repeat; [ ] = another dose, or the depositor's remark. Unless noted, calls follow the shape of the dose curve; as a rule, active = well fitted curve in the direction sought with a large enough effect; inconclusive = small, poorly fitted or top-dose-only effect, or another doubt; inactive = no such curve, though single readings can be large; an effect the other way counts as inactive or inconclusive.

SMILES	TGFb SMAD3 inh	HepG2 viability	S-ASM inh	IL1B secr inh	DT40 TDP1 CPT	DT40 TDP1 no CPT
O=C(c1ccccc1)N1CCN(c2cc(Cl)nc3cc(-c4cccc(Cl)c4)nn23)CC1	–	–	·	–	16µM	4.6µM
CSc1ccc(S(=O)(=O)NCc2ccccc2C)cc1	–	–	–	–	–	–
Cn1ccc2c(-c3ccc(F)cc3)cc3c(c21)C1CCC3C1 (configuration not stated)	–	–	·	–	–	?
Nc1ccc(Br)c2cccnc12	–	–	–	–	?	?
COc1cc(-c2cc(-c3ccc(O)cc3)nc(N)c2C#N)ccc1O	–	–	–	-65	–	?
CCCc1ncc(CN2CCC(C(=O)Nc3cccc(-c4cscn4)c3)CC2)cn1	?	–	–	–	?	29µM
COC(CNC(=O)c1ccc(Cn2c(=S)[nH]c3cc4c(cc3c2=O)OCO4)cc1)OC	–	–	–	–	–	?
COc1ccc(CCNC(=O)C(C)n2nc(C)n3c(cc4occc43)c2=O)cc1OC (configuration not stated)	–	–	–	–	–	–
Cc1ccc(S(=O)(=O)N2CCN(CCOc3c(Cl)cccc3Cl)CC2)cc1C	?	–	–	–	21µM	?
COc1cccc(-c2cc(C(=O)N3CCOCC3)no2)c1	–	–	–	–	–	–
Cc1ccc(S(=O)(=O)N2CCCCC2CCNC(=O)C(=O)NC2CCCC2)cc1 (configuration not stated)	–	–	–	–	?	21µM
CC12c3ccccc3C(c3ccccc31)C1C(=O)N(Cc3cccnc3)C(=O)[C@H]12 (some centres not stated)	–	–	–	–	18µM	?
CCOC(=O)Cn1nnc2c(sc3nc4c(c(-c5ccccc5)c32)CCC4)c1=O	–	–	–	–	20.6µM	16.4µM
Cc1cccc(CNC(=O)c2cnn(-c3nccc(-c4cc5ccccc5o4)n3)c2C2CC2)n1	·	·	·	·	–[9.04 µM]	?
CC[C@]12c3[nH]c4ccc(OC)cc4c3CCN1C(=O)C(CC(=O)NCC13CC4CC(CC(C4)C1)C3)C[C@@H]2C(=O)N1CCN(C(=O)C2CC2)CC1 (some centres not stated)	?	–	–	–	?	?
O=C(COC(=O)Cc1ccc(F)cc1)NC1CCCCC1	–	–	–	–	–	–
O=C(NC12CC3CC(CC(C3)C1)C2)c1ccc(-c2ccc(Cl)cc2)o1	–	–	–	–	23µM	18µM
O=C(c1ccc2n[nH]nc2c1)N1CCN(c2ccc(C(F)(F)F)cn2)CC1	–	–	–	–	16.4µM	?
CCOC(=O)C1(C)CCCCCN1C(=O)c1ccc(N(C)C)cc1 (configuration not stated)	–	–	·	–	?	21µM
COc1cc(C2CC(=O)N(CC(=O)NCC3CCCO3)c3ccccc3S2)cc(OC)c1OC (configuration not stated)	–	–	–	–	–	–
CCC(=O)N1CCc2cc(CNC(=O)c3ccccc3C)ccc21	–	–	·	·	?	?
CCCCOc1ccc(Cc2cnc(N)nc2N)cc1	–	–	–	-54.8	–	?
COc1cccc(C2c3cc4c(cc3OC(C)(N3CCCC3)C2C)OCO4)c1O (configuration not stated)	?	–	–	-66.0	13µM	10.3µM
Cc1ccc(-c2cnc(-c3ccncc3)o2)cc1	–	–	–	–	–	?
CCC(NC(=O)c1ccccc1NC(=O)c1ccccc1)C(=O)OC (configuration not stated)	–	–	–	–	?	?
COc1cc(C2Nc3ccccc3C(=O)N2Cc2ccco2)ccc1O (configuration not stated)	–	–	·	·	?	?
Cc1cccc(NC(=O)c2ccc(N3CCOCC3)c([N+](=O)[O-])c2)n1	–	–	–	–	?	?
CCOc1ccc2cc(S(=O)(=O)N3CCN(C)CC3)ccc2c1	–	–	–	–	?	23µM

Assay outcomes (PubChem BioAssay)
